# Reference: the supplement of paper PMC8007513
# Counter-ions that a name gives are not always drawn. ± gives the standard error. The campaign covered roughly 1,300 compounds. About 130 (10%) showed an effect of 50% or more. Many of the other results were omitted from the sample, so strong results are more common in it than they were.
# Test system: Trichoderma virens ATCC 9645
# Assay: growth yield (OD600) with compound + IPBC relative to untreated control; higher = less growth inhibition
# Conditions: compound concentration: 100 uM, IPBC concentration: 200 ng/ml
# Summary of the method: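 Library compounds (100 μM final), with or without a co-applied biocide (200 ng ml^−1), were added to 100 μl aliquots of Trichoderma virens ATCC 9645 spores at 15,000 spores ml^−1 in potato dextrose broth. Cultures were grown at 30 °C in 96-well plates, and OD600 was measured at 40 h and 72 h. Each growth value is a mean of duplicate screens, expressed relative to the control with neither agent.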
SMILES,growth yield (40 h) [%],growth yield (72 h) [%]
C[C@H](CCC(=O)O)[C@H]1CC[C@H]2[C@@H]3[C@@H](O)C[C@@H]4C[C@H](O)CC[C@]4(C)[C@H]3CC[C@]12C [Urosiol] + CCCCNC(=O)OCC#CI [3-iodo-2-propynyl butylcarbamate (IPBC)],104 ± 12,99.7 ± 5.1
CC[C@H]1OC(=O)[C@H](C)[C@@H](O[C@H]2C[C@@](C)(OC)[C@@H](O)[C@H](C)O2)[C@H](C)[C@@H](O[C@@H]2O[C@H](C)C[C@H](N(C)C)[C@H]2O)[C@](C)(OC)C[C@@H](C)C(=O)[C@H](C)[C@@H](O)[C@]1(C)O [Clarithromycin] + CCCCNC(=O)OCC#CI [3-iodo-2-propynyl butylcarbamate (IPBC)],91.65 ± 0.79,92.1
Cc1c(OCC(F)(F)F)ccnc1C[S+]([O-])c1nc2ccccc2[nH]1 (stereo unspecified) [Lansoprazole] + CCCCNC(=O)OCC#CI [3-iodo-2-propynyl butylcarbamate (IPBC)],68.1 ± 2.1,91.87 ± 0.21
CC(=O)OC1CN2CCC1CC2 (stereo unspecified) [Aceclidine Hydrochloride] + CCCCNC(=O)OCC#CI [3-iodo-2-propynyl butylcarbamate (IPBC)],80.85 ± 0.79,86.84 ± 0.21
CC(C)c1c(C(=O)Nc2ccccc2)c(-c2ccccc2)c(-c2ccc(F)cc2)n1CC[C@@H](O)C[C@@H](O)CC(=O)O [Atorvastatin] + CCCCNC(=O)OCC#CI [3-iodo-2-propynyl butylcarbamate (IPBC)],69.3 ± 2.2,79.5 ± 1.3
C#CCN(C)CCCOc1ccc(Cl)cc1Cl [Clorgyline hydrochloride] + CCCCNC(=O)OCC#CI [3-iodo-2-propynyl butylcarbamate (IPBC)],60.36 ± 0.32,87.2 ± 2.2
Nc1c2ccccc2nc2ccccc12 [Aminacrine] + CCCCNC(=O)OCC#CI [3-iodo-2-propynyl butylcarbamate (IPBC)],85.5 ± 5.4,96.3 ± 3.4
CC(C)(C)NC[C@H](O)c1ccc(O)c(CO)c1 [Levalbuterol hydrochloride] + CCCCNC(=O)OCC#CI [3-iodo-2-propynyl butylcarbamate (IPBC)],86.2 ± 2.4,90.3 ± 2.6
O=C(O)C[C@H](O)C[C@H](O)/C=C/c1c(C2CC2)nc2ccccc2c1-c1ccc(F)cc1 [Pitavastatin calcium] + CCCCNC(=O)OCC#CI [3-iodo-2-propynyl butylcarbamate (IPBC)],14 ± 2.2,39.4 ± 3.4
CC(C)(CO)C(O)C(=O)NCCCO (stereo unspecified) [Panthenol (D)] + CCCCNC(=O)OCC#CI [3-iodo-2-propynyl butylcarbamate (IPBC)],87.2 ± 0.48,90.09 ± 0.52
COc1ccc(CN2CCNCC2)c(OC)c1OC [Trimetazidine dihydrochloride] + CCCCNC(=O)OCC#CI [3-iodo-2-propynyl butylcarbamate (IPBC)],85 ± 2.1,91.87 ± 0.42
CCCCS(=O)(=O)N[C@@H](Cc1ccc(OCCCCC2CCNCC2)cc1)C(=O)O [Tirofiban hydrochloride] + CCCCNC(=O)OCC#CI [3-iodo-2-propynyl butylcarbamate (IPBC)],85.5 ± 1.9,91.3 ± 0.94
"Cc1c(O)c(=O)n(-c2ccccc2)n1C [Antipyrine, 4-hydroxy] + CCCCNC(=O)OCC#CI [3-iodo-2-propynyl butylcarbamate (IPBC)]",91.5 ± 2.2,92.2 ± 1.4
C=CC[C@]1(O)CC[C@H]2[C@@H]3CCC4=CC(=O)CCC4=C3C=C[C@@]21C [Altrenogest] + CCCCNC(=O)OCC#CI [3-iodo-2-propynyl butylcarbamate (IPBC)],96.6 ± 1.6,93.8 ± 2.3
Nc1ccc(/N=N/c2ccccc2)c(N)n1 [Phenazopyridine hydrochloride] + CCCCNC(=O)OCC#CI [3-iodo-2-propynyl butylcarbamate (IPBC)],7.15 ± 0.48,13.5 ± 1.8
Oc1c(I)cc(Cl)c2cccnc12 [Clioquinol] + CCCCNC(=O)OCC#CI [3-iodo-2-propynyl butylcarbamate (IPBC)],11.4,5.66 ± 0.21
Nc1ncn(C2OC(CO)C(O)C2O)c(=O)n1 (stereo unspecified) [Azacytidine-5] + CCCCNC(=O)OCC#CI [3-iodo-2-propynyl butylcarbamate (IPBC)],67.2 ± 3,91.9 ± 1.1
"CN1CCC2(C)c3cc(O)ccc3N(C)C12 (single isomer, unassigned; (-)) [(-)-Eseroline fumarate salt] + CCCCNC(=O)OCC#CI [3-iodo-2-propynyl butylcarbamate (IPBC)]",85 ± 4.9,90.6 ± 2.1
Cc1cn([C@H]2C=C[C@@H](CO)O2)c(=O)[nH]c1=O [Stavudine] + CCCCNC(=O)OCC#CI [3-iodo-2-propynyl butylcarbamate (IPBC)],98.5 ± 15,97.6 ± 9.5

SMILES,growth yield (40 h) [%],growth yield (72 h) [%]
CC[C@H]1OC(=O)[C@H](C)[C@@H](O[C@H]2C[C@@](C)(OC)[C@@H](O)[C@H](C)O2)[C@H](C)[C@@H](O[C@@H]2O[C@H](C)C[C@H](N(C)C)[C@H]2O)[C@](C)(O)C[C@@H](C)CN(C)[C@H](C)[C@@H](O)[C@]1(C)O [Azithromycin] + CCCCNC(=O)OCC#CI [3-iodo-2-propynyl butylcarbamate (IPBC)],108.7 ± 0.95,106 ± 0.32
CN1[C@@H]2CC[C@H]1C[C@@H](OC(c1ccccc1)c1ccccc1)C2 [Benztropine mesylate] + CCCCNC(=O)OCC#CI [3-iodo-2-propynyl butylcarbamate (IPBC)],84.7 ± 2.1,96.1 ± 4.4
CCCCCN(C)CCC(O)(P(=O)(O)O)P(=O)(O)O [Ibandronate sodium] + CCCCNC(=O)OCC#CI [3-iodo-2-propynyl butylcarbamate (IPBC)],87.84 ± 0.48,96.8 ± 0.94
CC(=C(CCO)SSCC1CCCO1)N(C=O)Cc1cnc(C)nc1N (stereo in doubt) [Fursultiamine Hydrochloride] + CCCCNC(=O)OCC#CI [3-iodo-2-propynyl butylcarbamate (IPBC)],104 ± 4.3,102 ± 3.2
Cc1cccc(C)c1NC1=NCCCS1 [Xylazine] + CCCCNC(=O)OCC#CI [3-iodo-2-propynyl butylcarbamate (IPBC)],84.3 ± 4.3,88.8 ± 2.8
CO/N=C(\C(=O)N[C@@H]1C(=O)N2C(C(=O)O)=C(COC(N)=O)CS[C@H]12)c1ccco1 [Cefuroxime sodium salt] + CCCCNC(=O)OCC#CI [3-iodo-2-propynyl butylcarbamate (IPBC)],92.13 ± 0.64,92.2 ± 2
CC(C)(C)NC(=O)[C@H]1CC[C@H]2[C@@H]3CC[C@H]4NC(=O)C=C[C@]4(C)[C@H]3CC[C@]12C [Finasteride] + CCCCNC(=O)OCC#CI [3-iodo-2-propynyl butylcarbamate (IPBC)],84.2 ± 7.9,87.5 ± 6.7
Oc1c(Cl)cc(Cl)c2cccnc12 [Chloroxine] + CCCCNC(=O)OCC#CI [3-iodo-2-propynyl butylcarbamate (IPBC)],1.27 ± 0.95,1.89 ± 0.21
Oc1cc(Cl)ccc1Oc1ccc(Cl)cc1Cl [Triclosan] + CCCCNC(=O)OCC#CI [3-iodo-2-propynyl butylcarbamate (IPBC)],3.02 ± 0.16,2.2 ± 0.1
CC(C(=O)O)c1ccc2c(c1)Cc1cccnc1O2 (stereo unspecified) [Pranoprofen] + CCCCNC(=O)OCC#CI [3-iodo-2-propynyl butylcarbamate (IPBC)],92 ± 8.7,90.6 ± 3.8
CC[C@H]1OC(=O)[C@H](C)[C@@H](O[C@H]2C[C@@](C)(OC)[C@@H](O)[C@H](C)O2)[C@H](C)[C@@H](O[C@@H]2O[C@H](C)C[C@H](N(C)C)[C@H]2O)[C@](C)(O)C[C@@H](C)C(=O)[C@H](C)[C@@H](O)[C@]1(C)O [Erythromycin] + CCCCNC(=O)OCC#CI [3-iodo-2-propynyl butylcarbamate (IPBC)],45.3 ± 0.79,50.8 ± 0.84
CN(C)CCN(Cc1ccccc1)c1ccccn1 [Tripelennamine hydrochloride] + CCCCNC(=O)OCC#CI [3-iodo-2-propynyl butylcarbamate (IPBC)],95 ± 3.5,95.2 ± 1.9
CC(C)(C)NCC(O)c1ccc(O)c(CO)c1 (stereo unspecified) [Salbutamol] + CCCCNC(=O)OCC#CI [3-iodo-2-propynyl butylcarbamate (IPBC)],85.93 ± 0.16,93 ± 0.94
CC(C)n1c(/C=C/C(O)CC(O)CC(=O)O)c(-c2ccc(F)cc2)c2ccccc21 (stereo unspecified) [Fluvastatin sodium salt] + CCCCNC(=O)OCC#CI [3-iodo-2-propynyl butylcarbamate (IPBC)],13.8 ± 0.48,33.9 ± 0.52
C1N2CN3CN1CN(C2)C3 [Methenamine] + CCCCNC(=O)OCC#CI [3-iodo-2-propynyl butylcarbamate (IPBC)],89 ± 1.3,93.13 ± 0.84
CC[N+](C)(CC)CCC[n+]1c(-c2ccccc2)c2cc(N)ccc2c2ccc(N)cc21 [Propidium iodide] + CCCCNC(=O)OCC#CI [3-iodo-2-propynyl butylcarbamate (IPBC)],8.1 ± 5.6,12.7 ± 0.32
OCc1cc(C(O)CNCCCCCCOCCCCc2ccccc2)ccc1O (stereo unspecified) [Salmeterol] + CCCCNC(=O)OCC#CI [3-iodo-2-propynyl butylcarbamate (IPBC)],34.9 ± 1.6,75.1 ± 3.4
N[C@@H](C(=O)N[C@@H]1C(=O)N2C(C(=O)O)=C(Cl)CS[C@H]12)c1ccccc1 [Cefaclor hydrate] + CCCCNC(=O)OCC#CI [3-iodo-2-propynyl butylcarbamate (IPBC)],92.9 ± 8.1,96.7 ± 4
CNS(=O)(=O)Cc1ccc2[nH]cc(CCN(C)C)c2c1 [Sumatriptan succinate] + CCCCNC(=O)OCC#CI [3-iodo-2-propynyl butylcarbamate (IPBC)],92 ± 11,91.3 ± 7.7
